Results filed as inconclusive are left out. Active and inactive are the calls of the source. Unless noted, calls follow the shape of the dose curve; as a rule, active = well fitted curve in the direction sought with a large enough effect in the repeat runs; inconclusive = weak or mixed curves; inactive = no such curve, though single readings can be large; an effect the other way counts as inactive or inconclusive.
Legend:
[1] = qHTS assay for small molecules that induce genotoxicity in human embryonic kidney cells expressing luciferase-tagged ATAD5 (AID 651632); also: nearly all actives have a fitted effect of over 15% in size
Procedure, shortened: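 Reporter cells (HEK293T) express luciferase-tagged ATAD5, a protein that accumulates after DNA damage. Treat 16 hr at 37C/5% CO2, add Amplite, wait 30 min at RT, and read luminescence.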

[2] = qHTS assay for small molecule agonists of the p53 signaling pathway - cell viability (AID 651633; calls by dose curve;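 also: p53RE-bla HCT reporter cells with a stable beta-lactamase p53 reporter; series mostly up to about 83 µM; nearly all actives have a fitted effect of over 30% in size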)
Procedure, shortened: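 p53RE-bla cells, seeded at 4,000 per well and rested 5 h at 37 C/5% CO2, received compounds in DMSO for 16 h at 37 C. CellTiter-Glo was then added, and luminescence was read after 30 min at room temperature to gauge cytotoxicity.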

[3] = qHTS assay for small molecules that induce genotoxicity in human embryonic kidney cells expressing luciferase-tagged ATAD5 - cell viability (AID 651634; calls by dose curve; also: nearly all actives have a fitted effect of over 25% in size)
Procedure, shortened: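 Seeding of 2,000 HEK293T ATAD5-luciferase cells per well preceded pin-tool compound transfer. Plates sat 15.5 hr at 37C under 5% CO2, then fluorescence was read after 30 min with CellTiter-Fluor.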

[4] = qHTS assay for small molecule disruptors of the mitochondrial membrane potential - cell viability (AID 720634; calls by dose curve; also: nearly all actives have a fitted effect of over 20% in size; also: potency is read from the fitted curve at half-maximal effect)
Procedure, shortened: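 Measuring cytotoxicity alongside mitochondrial potential, the screen quantified ATP by luminescence in HepG2 cells after 1 hr compound incubation and a 30 min room-temperature CellTiter-Glo step.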

[5] = qHTS assay for small molecule disruptors of the mitochondrial membrane potential (AID 720635); also: potency is read from the fitted curve at half-maximal effect
Procedure, shortened: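 HepG2 cells (2,000/well) attached overnight at 37C, then took compound for 1 hr at 37C, 5% CO2. Mito-MPS dye was added for 30 min; fluorescence was read at 490/535 nm (monomers) and 540/590 nm (aggregates).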

[6] = qHTS assay to test for compound auto fluorescence at 590 nm (red) in HepG2 cells (AID 720674)
Procedure, shortened: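 Compound auto-fluorescence is scored relative to Rose Bengal sodium, measured at 540/590 nm in live HepG2 cultures after 1 hr compound contact (37 C, 5% CO2).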

[7] = qHTS assay to test for compound auto fluorescence at 535 nm (green) in HepG2 cells (AID 720675)
[8] = qHTS assay to test for compound auto fluorescence at 460 nm (blue) in HEK293 cells (AID 720678)
Procedure, shortened: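 After cell attachment (4-5 hr, 37C), compounds were pinned onto HEK293 monolayers in 10% dialyzed FBS medium. The blue channel (405/460 nm) was read following overnight culture. Equivalency was calculated against triamterene.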

[9] = qHTS assay to test for compound auto fluorescence at 590 nm (red) in HEK293 cells (AID 720679)
Procedure, shortened: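 Plates of HEK293 cells (10% dialyzed FBS) are treated with 23 nL compound or DMSO vehicle after a 4-5 hr attachment period, incubated overnight at 37C, and read for red fluorescence at 540/590nm.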

[10] = qHTS assay to test for compound auto fluorescence at 460 nm (blue) in HEK293 cell free culture (AID 720681)
Procedure, shortened: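 Test compounds were pinned into cell-free culture medium (DMEM with 10% FBS) and fluorescence was read directly at Ex/Em 405/460 nm. Signals were expressed as fluorescence equivalents of triamterene, with DMSO vehicle as control.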

[11] = qHTS assay to test for compound auto fluorescence at 535 nm (green) in HEK293 cell free culture (AID 720682)
Procedure, shortened: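 Green-channel intensity (Ex/Em 485/535 nm) was recorded from compound-treated wells containing only DMEM with 10% FBS. Fluorescein provided the equivalency standard.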

[12] = qHTS assay to test for compound auto fluorescence at 590 nm (red) in HEK293 cell free culture (AID 720683)
Procedure, shortened: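 Tox21 10K library compounds were pinned into cell-free DMEM with 10% FBS and fluorescence was read at excitation 540 nm. Activity is expressed as Rose Bengal sodium equivalency.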

[13] = qHTS assay to test for compound auto fluorescence at 590 nm (red) in HepG2 cell free culture (AID 720684)
Procedure, shortened: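 Red fluorescence (540 nm excitation, 590 nm emission) was measured after compound transfer into cell-free MEM supplemented with 10% FBS. Values are equivalencies against Rose Bengal sodium.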

[14] = qHTS assay to test for compound auto fluorescence at 460 nm (blue) in HepG2 cell free culture (AID 720685)
Procedure, shortened: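 Compound (23 nL) or DMSO pinned into cell-free MEM with 10% FBS; blue fluorescence read at 405/460 nm excitation/emission, expressed as auto-fluorescence equivalency to triamterene.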

[15] = qHTS assay to test for compound auto fluorescence at 535 nm (green) in HepG2 cell free culture (AID 720686)
[16] = qHTS assay to test for compound auto fluorescence at 460 nm (blue) in HepG2 cells (AID 720687)
Procedure, shortened: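 Cells (2,000/well in MEM with 10% FBS) attached overnight at 37 C, then were exposed to compound or DMSO for 1 hr at 37 C, 5% CO2. Fluorescence read at Ex/Em 405/460 nm, expressed as triamterene-equivalent signal.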

[17] = target: Glucocorticoid receptor (Homo sapiens) (UniProt P04150); experiment: qHTS assay to identify small molecule agonists of the glucocorticoid receptor (GR) signaling pathway (AID 720691; active = well fitted activation curve with a large enough effect in the signal ratio in the repeat runs, not every such curve was filed as active; the % refers to the signal ratio)
Procedure, shortened: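 Reporter read-out: fluorescence intensity following 2 h room-temperature LiveBLAzer B/G FRET substrate loading. Prior step: GR-bla HeLa cells held 4 h, then treated 18 h at 37 C.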

[18] = qHTS assay to test for compound auto fluorescence at 535 nm (green) in HEK293 cells (AID 720680)
[19] = target: Glucocorticoid receptor (Homo sapiens) (UniProt P04150); experiment: qHTS assay to identify small molecule antagonists of the glucocorticoid receptor (GR) signaling pathway (AID 720692; active = well fitted inhibition curve with a large enough effect in the signal ratio in the repeat runs, not every such curve was filed as active; the % refers to the signal ratio)
Procedure, shortened: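 Dexamethasone (5 nM final) stimulated a stably integrated GRE-beta-lactamase reporter in HeLa cells during 18 h co-incubation with compounds; signal was quantified as fluorescence intensity of B/G FRET substrate after 2 h.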
% is scaled to controls: 0 for no effect and ±100 for the full control effect.

Chain of Glucocorticoid receptor (Homo sapiens) (P04150 whole entry, looked up): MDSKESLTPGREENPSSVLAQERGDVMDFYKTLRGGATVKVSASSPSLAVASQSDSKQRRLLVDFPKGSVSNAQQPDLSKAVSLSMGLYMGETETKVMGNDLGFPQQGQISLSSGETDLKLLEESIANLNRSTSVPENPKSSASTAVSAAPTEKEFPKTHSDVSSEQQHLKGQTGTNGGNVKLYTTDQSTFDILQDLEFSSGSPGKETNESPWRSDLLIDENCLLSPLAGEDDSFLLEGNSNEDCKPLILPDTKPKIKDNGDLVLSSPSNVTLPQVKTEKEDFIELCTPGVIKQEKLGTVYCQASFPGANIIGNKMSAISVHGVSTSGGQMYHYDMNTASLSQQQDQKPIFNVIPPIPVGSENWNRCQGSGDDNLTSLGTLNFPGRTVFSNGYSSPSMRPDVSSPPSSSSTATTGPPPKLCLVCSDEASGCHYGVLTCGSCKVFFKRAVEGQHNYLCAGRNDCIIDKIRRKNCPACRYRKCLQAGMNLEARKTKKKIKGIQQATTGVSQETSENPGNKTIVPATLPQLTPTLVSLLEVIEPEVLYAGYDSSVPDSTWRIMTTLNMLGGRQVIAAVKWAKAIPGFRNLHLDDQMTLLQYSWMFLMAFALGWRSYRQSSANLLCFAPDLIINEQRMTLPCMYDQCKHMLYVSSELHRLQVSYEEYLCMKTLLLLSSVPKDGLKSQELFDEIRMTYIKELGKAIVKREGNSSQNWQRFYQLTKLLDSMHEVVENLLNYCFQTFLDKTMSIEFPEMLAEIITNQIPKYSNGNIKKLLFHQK

Oc1ccc(Cl)c2cccnc12
active: Potency [5] 11.9 µM
inactive: Potency [1] | Potency [2] | Potency [3] | Potency [4] | outcome [6] | outcome [7] | Potency [8] | outcome [9] | Potency [10] | outcome [11] | outcome [12] | outcome [13] | Potency [14] | outcome [15] | Potency [16] | Potency [17]

CCCCCCCC/C=C\CCCCCCCCO
inactive: Potency [1] | Potency [2] | Potency [3] | Potency [4] | Potency [5] | outcome [7] | outcome [9] | outcome [18] | Potency [10] | outcome [11] | outcome [12] | Potency [14] | outcome [15] | Potency [17] | Potency [19]

CN(C(=O)CN(CCO)CC(=O)N(C)C(C)(C)Cc1ccccc1)C(C)(C)Cc1ccccc1
inactive: Potency [1] | Potency [2] | Potency [3] | Potency [4] | fluorescence, relative to Rose Bengal [6] -0.825% [at 18.6 µM] | fluorescence, % of fluorescein control [7] -0.0053% [at 18.6 µM] | fluorescence, % of triamterene [8] 0.252% [at 18.6 µM] | fluorescence, % of fluorescent control [9] 0.0938% [at 18.6 µM] | fluorescence, % of fluorescein [18] 0.0843% [at 18.6 µM] | fluorescence, % of fluorescent control [10] 0.0268% [at 18.6 µM] | activity change [11] -0.0126% [at 18.6 µM] | fluorescence, % of fluorescent control [12] 0% [at 18.6 µM] | fluorescence, % of Rose Bengal [13] 0.844% [at 18.6 µM] | fluorescence, % of fluorescent control [14] -0.036% [at 18.6 µM] | fluorescence, % of fluorescein control [15] 0.0894% [at 18.6 µM] | fluorescence, % of fluorescent control [16] 0.0182% [at 18.6 µM] | Potency [17] | Potency [19]

O=C(OC(=O)c1ccccc1)c1ccccc1
inactive: Potency [1] | Potency [2] | Potency [3] | Potency [4] | Potency [5] | outcome [7] | Potency [8] | outcome [9] | outcome [18] | Potency [10] | outcome [11] | outcome [12] | outcome [13] | outcome [15] | Potency [16] | Potency [17] | Potency [19]

NNC(=O)CP(=O)(c1ccccc1)c1ccccc1
inactive: Potency [1] | Potency [2] | Potency [3] | Potency [4] | outcome [6] | outcome [7] | Potency [8] | outcome [9] | outcome [18] | Potency [10] | outcome [11] | outcome [12] | outcome [13] | Potency [14] | outcome [15] | Potency [16] | Potency [19]

Cc1ccccc1N=C(N)Nc1ccccc1C
inactive: Potency [1] | Potency [2] | Potency [3] | Potency [4] | outcome [6] | outcome [7] | Potency [8] | outcome [9] | outcome [18] | Potency [10] | outcome [11] | outcome [12] | outcome [13] | Potency [14] | outcome [15] | Potency [16]

CCCCN1CCCC1C(=O)Nc1c(C)cc(C)cc1C (centres undefined)
inactive: Potency [1] | Potency [2] | Potency [3] | Potency [4] | outcome [6] | outcome [7] | Potency [8] | outcome [9] | outcome [18] | Potency [10] | outcome [11] | outcome [12] | outcome [13] | Potency [14] | outcome [15] | Potency [16] | Potency [17]

c1ccc2c(c1)CCc1ccccc1N2
active: Potency [4] 54.8 µM
inactive: Potency [1] | Potency [2] | Potency [3] | outcome [6] | outcome [7] | outcome [9] | outcome [18] | Potency [10] | outcome [11] | outcome [12] | outcome [13] | outcome [15] | Potency [16]

C1COC1
inactive: Potency [1] | Potency [2] | Potency [3] | Potency [4] | Potency [5] | outcome [6] | outcome [7] | Potency [8] | outcome [9] | outcome [18] | Potency [10] | outcome [11] | outcome [12] | outcome [13] | Potency [14] | outcome [15] | Potency [16]

O=C(Nc1cccc2c(=O)cc(-c3nn[nH]n3)oc12)c1ccc(OCCCCc2ccccc2)cc1
inactive: Potency [1] | Potency [2] | Potency [3] | Potency [4] | outcome [6] | outcome [7] | Potency [8] | outcome [9] | outcome [18] | Potency [10] | outcome [11] | outcome [12] | outcome [13] | outcome [15] | Potency [16]

C[C@]1(Cn2ccnn2)[C@H](C(=O)O)N2C(=O)C[C@H]2S1(=O)=O
inactive: Potency [1] | Potency [2] | Potency [3] | Potency [4] | outcome [6] | outcome [7] | Potency [8] | outcome [9] | outcome [18] | Potency [10] | outcome [11] | outcome [12] | outcome [13] | Potency [14] | outcome [15] | Potency [16]

CCC(=O)C1CC(C(C)C)CC=C1C (centres undefined)
inactive: Potency [1] | Potency [2] | Potency [3] | Potency [4] | Potency [5] | outcome [6] | outcome [7] | Potency [8] | outcome [9] | outcome [18] | Potency [10] | outcome [11] | outcome [12] | outcome [13] | Potency [14] | outcome [15] | Potency [16]

Nc1nnc(-c2ccc([N+](=O)[O-])o2)o1
inactive: Potency [1] | Potency [2] | Potency [3] | Potency [4] | outcome [6] | outcome [7] | Potency [8] | outcome [9] | outcome [18] | Potency [10] | outcome [11] | outcome [12] | outcome [13] | Potency [14] | outcome [15] | Potency [16] | Potency [17]

CC1CC(OC(=O)C(O)c2ccccc2)CC(C)(C)N1C (centres undefined)
inactive: Potency [1] | Potency [2] | Potency [3] | Potency [4] | outcome [6] | outcome [7] | outcome [9] | outcome [18] | Potency [10] | outcome [11] | outcome [12] | outcome [13] | Potency [14] | outcome [15] | Potency [16] | Potency [19]
